Source: PubChem BioAssay (EPA / NIEHS)
Records with an inconclusive call do not appear. Active and inactive are the calls of the source. How the source made its calls: active means hit-call score of the fitted dose curve at least 0.9, where 1 is the maximum; inconclusive means response in the unintended direction; inactive means score below 0.9.

read-out: ABC Transporter (ABCB11), ABCB11 (gene 8647); test: CLD_ABCB11_48hr: CellzDirect (CLD) Gene Expression Assay for ABC Transporter (ABCB11) at 48 hours (AID 2283697)
Method: CLD_48hr is a cell-based, multiplexed-readout assay that uses hepatocyte, a human liver primary cell, with measurements taken at 48 hours after chemical dosing in a 96-well plate.CLD_ABCB11_48hr is one of 16 assay component(s) measured or calculated from the CLD_48hr assay. It is designed to make measurements of mRNA induction, a form of inducible reporter, as detected with chemiluminescence signals by Quantitative Nuclease Protection Assay (qNPA) technology.Data from the assay component CLD_ABCB11_48hr was analyzed at the endpoint, CLD_ABCB11_48hr, in the positive analysis fitting direction relative to DMSO as the negative control and baseline of activity. Using a type of inducible reporter, gain-of-signal activity can be used to understand changes in the reporter gene as they relate to the gene ABCB11. Furthermore, this assay endpoint can be referred to as a primary readout. To generalize the intended target to other relatable targets, this assay endpoint is annotated to the transporter intended target family, where subfamily is ABC transporter.
Human hepatocyte cultures were treated daily for two consecutive days with fresh dosing solutions containing appropriate concentrations of the 320 ToxCast chemicals (chemical identities were blinded to CellzDirect and other ToxCast collaborators), vehicle control (0.2% DMSO), and positive control inducers as summarized in Table 1. Due to the large number of treatment groups and chemicals examined, the ToxCast chemicals were divided into two groups (spanning two independent cultures of hepatocytes from separate donor preparations (Hu778: ToxCast plates 1 and 2; Hu776: ToxCast plates 3 and 4). Each preparation of human hepatocyte cultures was treated with respective vehicle control, medium only control, set of six positive controls/reference chemicals for the five hepatic receptor pathways, and a subset of eight of the ToxCast chemicals (indoxacarb, pyrithiobac-sodium, norflurazon, cyhalofop-butyl, methomyl, thiram, acetochlor, and propiconazole). These replicate data, coupled with internal replicates designed within the blinded ToxCast chemical library, provided additional data to evaluate interindividual differences between hepatocyte preparations and their potential impact on chemical profiles.Cell morphology and integrity were evaluated using phase-contrast microscopy as an indicator of hepatocyte cell health (Tyson & Green, 1987). Cultures for each treatment group (i.e., media, vehicle [0.2% DMSO], positive control inducers [multiple concentrations], and the ToxCast chemicals [multiple concentrations]) were observed and cell morphology was assessed relative to vehicle control cultures at each harvest time point (0, 6, 24, or 48 h). […] Images were evaluated at the conclusion of the study to assess changes in cell integrity and account for the effects of chemical exposure on uncharacteristic changes in concentration-dependent gene expression profiles. The results from these determinations of apparent cytotoxicity were annotated (yes/no) alongside the corresponding qNPA data for reference.At the conclusion of each treatment period, hepatocyte cultures (96-well) were washed with 1 volume of HBSS, lysed by addition of 25 ul ArrayPlate lysis buffer (HTG, Tucson, AZ), and 70 ul/well of Denaturation Oil, denatured by incubation at 95C for 10 min, and frozen at approximately -70C until analysis by nuclease protection assay (qNPA) (Roberts et al., 2007). For qNPA analysis, cell lysates were thawed at 50C for approximately 30 min, qNPA probes were added, and samples were incubated at 95C for 10 min to begin the detection process by denaturing the target RNA, dissociating the duplexes and secondary structure hybridization. At the conclusion of the hybridization period, S1 nuclease reagent was added to each sample to digest all nonprotected nucleotides at 50C for 60-90 min. […]

Compound	outcome	AC50
COCCO	inactive	–
CCCN(CCC)C(=O)SCC	inactive	–
CCCCCOC(=O)COc1cc(N2C(=O)C3=C(CCCC3)C2=O)c(F)cc1Cl	inactive	–
CCOC(=O)[C@H](C)Oc1ccc(Oc2nc3ccc(Cl)cc3o2)cc1	inactive	–
C#CCOC(=O)[C@@H](C)Oc1ccc(Oc2ncc(Cl)cc2F)cc1	inactive	–
CCOC(=O)C(C)Oc1ccc(Oc2cnc3cc(Cl)ccc3n2)cc1 (stereo unspecified)	inactive	–
OB(O)O	inactive	–
CCCCC(CC)COC(=O)c1ccccc1C(=O)O (stereo unspecified)	inactive	–
CC1(C)C(C=C(Cl)Cl)C1C(=O)OCc1cccc(Oc2ccccc2)c1 (stereo unspecified)	inactive	–
CCC(C)OC(=O)N1CCCCC1CCO (stereo unspecified)	inactive	–
O=C(Nc1ccc([N+](=O)[O-])cc1Cl)c1cc(Cl)ccc1O	inactive	–
COC(=O)c1c(Cl)nn(C)c1S(=O)(=O)NC(=O)Nc1nc(OC)cc(OC)n1	inactive	–
CCCOC(=O)c1ccc(C(=O)OCCC)nc1	inactive	–
c1ccc(Nc2ccccc2)cc1	inactive	–
CCNc1nc(N)nc(Cl)n1	inactive	–
N#CSCSc1nc2ccccc2s1	–	34.1 µM (active)
